Consider 71 compounds from PubChem BioAssay AID1345083 (National Center for Advancing Translational Sciences (NCATS), 2018).

In all, about 94,000 compounds went through this assay and about 6,200 (6.6%) were called active. A call without a number means that no potency is given here. Roughly 31% stayed inconclusive and do not appear here. The sample holds actives, similar compounds and a random draw of the others, so the mix is not that of the screen. Calls come from the whole dose curve; as a rule, active = well fitted inhibition curve with a large enough effect; inconclusive = small, poorly fitted or top-dose-only effect; inactive = flat fitted curve, though single readings scatter.
Potency is the fitted concentration of half-maximal effect.

The assay in a line: Cytotoxic Profiling in HEK 293 Cell Line of Diverse Libraries Using Quantitative High-Throughput Screening. Note: nearly all actives have a fitted effect of over 60% in size. The settings on record: HEK 293 viability, ATP luminescence (CellTiter-Glo), 48-72 h; series mostly up to 115 µM. From the text:
Cell-based phenotypic screening is a commonly used approach to discover biological pathways, novel drug targets, chemical probes and high-quality hit-to-lead molecules. Many hits identified from high-throughput screening campaign are ruled out through a series of follow-up potency, selectivity/specificity, and cytotoxicity assays. Prioritization of molecules with little or no cytotoxicity for a more in-depth downstream evaluation influence the future direction of projects, so cytotoxicity profiling of the screening libraries at early stage is essential for increasing the likelihood of candidate success. In this study, we analyzed results from a cell-based cytotoxicity screening campaign, comprising nearly 10,000 compounds in NCATS annotated libraries, and over 100,000 compounds in a diversity library, evaluated in four normal cell lines (HEK 293, NIH 3T3, CRL-7250 and HaCat) and a cancer cell line (KB 3-1, a HeLa subline) with overall screening outcomes, hit rates, pan-activity and selectivity. For the annotated library, we also examined the primary targets and mechanistic pathways regularly associated with cell death. To our knowledge, this is the first study to use high-throughput screening to profile large libraries for cytotoxicity assessment in both normal and cancer cell lines. In summary, the results generated here constitutes a valuable resource for the scientific community and provides insight on identifying cytotoxic compounds with particular mechanisms of action, and prioritizing compounds with suitable cytotoxicity profile for further evaluation.
HEK 293 cells were seeded into white 1536-well plates using a Multidrop Combi peristaltic dispenser (ThermoFisher, Waltham, MA) at a density of 250 cells/well in 5 uL of medium respectively. A pintool (Kalypsys) was used to transfer 23 nL of compound solution to the 1536-well assay plates. After 48 or 72 hr incubation at 37 degree Celsius, 5% CO2 and 95% humidity, 2.5 uL of CellTiter-Glo (Promega) was dispensed into each well using a dispenser (Aspect Automation, St. Paul, MN) with solenoid valves (Lee Valves, Westbrook CT). Plates were left at room temperature for 10 min before imaging the ATP-coupled luminescence using a ViewLux microplate imager (PerkinElmer, Waltham, MA).
(In general: Cellular ATP, detected with luciferase, serves as a proxy for viable cell number.)
On to `CS(=O)(=O)c1ccc(CN2CCC[C@H]2c2nc(-c3ccc(N4CCC(C(N)=O)CC4)nc3)no2)cc1`, for which the Potency result is “inactive”.
As for `CCNC(=O)c1cccnc1OC1CCN(C(=O)CC2CCCC2)C1` (stereo unspecified), the Potency result is “inactive”.
`O=C(C1CCN([S+](=O)([O-])c2cccc(C(F)(F)F)c2)CC1)N1CCC(N2CCCC2=O)CC1`: the Potency result is “inactive”.
With `O=C(Cc1cccnc1)NC1CC(=O)N(Cc2cccc3ccccc23)C1` (stereo unspecified), the Potency entry was “inactive”.
The entry for `COCc1cc(CN2C[C@H](NC(=O)CO)[C@@H](C3CC3)C2)ccc1OC` is “inactive”; for `O=C(c1cccc(F)c1)N1CCCC(CN2CCOCC2)CC1` (stereo unspecified) it is “inactive”.
The figure for `Cc1cc2nc3n(c(=O)c2n1CC(=O)Nc1cccc(C(F)(F)F)c1)CCCC3` is 28.2 µM (active); for `CN(C)C[C@@H]1CN(S(C)(=O)=O)C[C@H]1NC(=O)c1ccc(C#N)cc1` it is “inactive”.
The entry for `c1cncc(-c2cnc([C@@H]3COCCN3Cc3cnc4ccccc4c3)[nH]2)c1` is “inactive”; for `COc1cccc(CC(=O)NC2CCN(c3cn[nH]c(=O)c3)CC2)c1` it is “inactive”; for `COc1ccc(CNC(=O)N2CCC3(CC2)CC(OCC2CC2)CCO3)cc1` (stereo unspecified) it is “inactive”.
As to `COc1ccc(NC(=O)N2CCC(CC(=O)NCc3ccccc3)C2)cc1OC` (stereo unspecified), the Potency result is “inactive”.
The entry for `COc1ccc(-c2cccc(C(=O)N3CCN(C(=O)c4ccc(F)cc4)CC3)c2)nn1` is “inactive”; for `COc1ccc(C(=O)NCc2nnc3ccc(-c4ccccc4)nn23)c(OC)n1` it is “inactive”.
Consider `COc1ccccc1-c1ccc(CN2CCC(NC(=O)c3ccc(Cl)nc3)C2)cc1` (stereo unspecified), for which the Potency was 50.1 µM (active).
For the compound `Cc1noc(C)c1S(=O)(=O)N1CCCC(c2nn[nH]n2)C1` (stereo unspecified), the Potency result is “inactive”.
As to `O=C(c1cc(F)ccc1F)N1CCCC2(C1)NC(=O)N(Cc1ccccc1)C2=O` (stereo unspecified), the Potency entry is “inactive”.
On to `CNC(=O)c1cc(C)nc2onc(C3CCCN3C(=O)C3CCCC3)c12` (stereo unspecified), for which the Potency result was “inactive”.
Under `COc1ccc(NC(=O)N2C[C@@H](F)C[C@H]2C(=O)N2CCCCC2)c(C)c1` stands “inactive”; under `CCCCCC(=O)Nc1nc2c(s1)C[C@@H]1[C@](C)(CO)[C@H](O)CC[C@@]1(C)[C@@H]2CC(=O)N1CCC(C(N)=O)CC1`, “inactive”.
For the compound `CN(C)CCNC(=O)C[C@@H]1c2nc(NC(=O)c3ccc(C(C)(C)C)cc3)sc2C[C@@H]2[C@](C)(CO)[C@H](O)CC[C@]21C`, the Potency is 31.6 µM (active).
Under `O=C(Nc1ccc(Cl)cc1)C1CCN(C(=O)c2ncn3c2COC(c2ccc(F)cc2)C3)CC1` (stereo unspecified) stands “inactive”.
Under `CCc1nncn1C1CCN(S(=O)(=O)c2cc(F)ccc2OC)CC1` stands “inactive”; under `Cc1cc(C)n(Cc2cc(C(=O)N3CCSCC3)n[nH]2)n1`, “inactive”; under `CC(C)(CC(=O)O)CC(=O)N[C@H]1CO[C@H]2[C@@H]1OC[C@@H]2Nc1nccc(-c2ccc3c(c2)OCO3)n1`, “inactive”.
The entry for `C=CCNC(=O)N1CC[C@@H](CC(=O)O)[C@@H](CC2=NCCc3ccc(C)cc32)C1` is “inactive”.
In the case of `O=C(NC1CCCc2c1[nH]c1ccc(F)cc21)c1ccccn1` (stereo unspecified), the Potency entry is “inactive”.
Under `Cc1nc(CCNS(=O)(=O)Cc2cccc(Cl)c2)no1` stands “inactive”; under `FC(F)(F)c1ccc(CN2CCn3c(nnc3-c3ccccc3)C2)cc1`, 89.1 µM (active).
With `NCC(=O)N1CCCC2(Cc3ccccc3CN2C(=O)c2cccc(Cl)c2)C1` (stereo unspecified), the Potency is 70.8 µM (active).
As for `Cc1cc(C(=O)NCC2CCCN(Cc3nnc(-c4cccnc4)o3)C2)no1` (stereo unspecified), the Potency result was “inactive”.
Consider `O=C(c1ccc2c(c1)OCO2)N1CCN(c2ccc(Cl)nn2)C(=O)C1`, for which the Potency entry is “inactive”.
Turning to `CC1=Nc2cc(C(=O)NCc3ccc(C)cc3)ccc2Sc2ccc(Cl)cc21`, the Potency is 31.6 µM (active).
Regarding `CC1CCN(C(=O)CCNc2c(-c3ccc(F)cc3)nc3cnccn23)CC1`, the Potency entry is “inactive”.
Consider `O=C(CCn1ccn2nc3c(c2c1=O)CCCC3)Nc1ccc(Cl)c(C(F)(F)F)c1`, for which the Potency is 44.7 µM (active).
For the compound `CCn1ccc(C(=O)N2CCCN(S(=O)(=O)c3ccccc3)CCC(=O)NCC2)n1`, the Potency result was “inactive”.
In the case of `NC(=O)[C@@H]1C[C@H](Oc2ccccc2)CN1C(=O)Cc1cccc(F)c1`, the Potency result was “inactive”.
Turning to `O=C1Nc2ccccc2CC12CCN(CC1CCCCC1)CC2`, the Potency entry was “inactive”.
The entry for `O=C(NCCn1cccc1-c1nc(-c2ccc3c(c2)OCO3)no1)c1cccc(F)c1` is “inactive”; for `COc1ccc(-c2cc(N3CCCC(NC(=O)c4cccc(Cl)c4)C3)n[nH]2)cc1` (stereo unspecified) it is 44.7 µM (active); for `Cc1noc(C)c1S(=O)(=O)N1CCCN(c2nc3ncccc3o2)CC1` it is “inactive”.
For `O=C(NC1CCc2nnc(C3CC3)n2CC1)c1ccco1` (stereo unspecified), the Potency result is “inactive”.
Under `O=C(c1ccccc1F)N1CCC(c2nn(-c3ccc(F)cc3)c(=O)[nH]2)CC1` stands “inactive”.
With `Cc1cnc(C2CC2)n1C1CCN(C(=O)C(C)C)CC1`, the Potency entry is “inactive”.
Under `N#Cc1cccc(C(=O)Nc2ccc([C@H]3OCC(=O)N(Cc4ccccc4)[C@@H]3CO)cc2)c1` stands “inactive”; under `COc1ccc2c(c1)OCC(C(=O)N1CCCN(c3ncccn3)CC1)C2` (stereo unspecified), “inactive”.
With `Cc1cc2occ(CC(=O)N3CC[C@](C)(O)[C@@H](O)C3)c2cc1Cl`, the Potency result is “inactive”.
The entry for `O=c1n(Cc2ccc(F)cc2)nc2n1CCCCC2` is “inactive”; for `CN1CCN(C(=O)c2ccc3nnc(C(C)(C)C)n3c2)CC1` it is “inactive”.
Turning to `CN(C)C(=O)c1n[nH]c2c1CN(C(=O)c1ccccc1Br)CC2`, the Potency entry is “inactive”.
Under `Cc1ccc(-n2c(C3CCN(C(=O)c4ccoc4)CC3)n[nH]c2=O)cc1` stands “inactive”; under `O=C(c1cccc(F)c1)N1CCC(CCOc2ccc(F)cc2)C1` (stereo unspecified), 44.7 µM (active); under `O=[S+]([O-])(c1cccs1)N1CCN(c2nccc(Nc3ccccc3F)n2)CC1`, 35.5 µM (active).
The entry for `CCNC(=O)O[C@@H]1CO[C@H]2[C@@H]1OC[C@@H]2NC(=O)c1cccc(C(=O)OC)c1` is “inactive”; for `O=C(NCCc1ccccc1)NC1CCc2nn(CC3CC3)c(=O)n2CC1` (stereo unspecified) it is “inactive”.
Under `O=C(NCc1ccccc1F)C1(c2ccc(Cl)cc2)CCOCC1` stands “inactive”.
As for `CC(=O)N1CCN(c2cc(-c3noc([C@@H]4CCCN4Cc4ccccc4)n3)ccn2)CC1`, the Potency is 70.8 µM (active).
Regarding `O=C(NCC1CC1)c1cn(C2CN(C(=O)NCCc3ccccc3)C2)nn1`, the Potency entry is “inactive”.
Under `Clc1ccc(-c2nnc3n2CCN(Cc2cccnc2)C3)cc1` stands “inactive”; under `COCCOc1cc(=O)n2c(c1C(=O)NCc1ccccc1)CCOCC2`, “inactive”.
The figure for `CN(Cc1cccn1C)Cc1ccnn1C` is 100 µM (active); for `COC(=O)c1c(NC(=O)c2ccccc2)c2cc(NC(C)C)cnc2n1CC1CCCO1` (stereo unspecified) it is “inactive”.
Under `O=C(c1ccc2nccn2c1)N1CCOCC1` stands “inactive”; under `CCC(C)NC(=O)C1(c2ccc(NS(C)(=O)=O)cc2)CCCCC1` (stereo unspecified), “inactive”; under `COc1ccc(C(=O)N2CCCC(c3nc(-c4cnccn4)no3)CCNC(=O)CC2)c(OC)n1` (stereo unspecified), “inactive”.
In the case of `COc1ccccc1-c1cnc(Nc2ccncc2)c2c1CCO2`, the Potency is 63.1 µM (active).
Under `CNC(=O)CN(C)C(=O)[C@@H]1CN(c2ncccn2)C[C@H]1COC` stands “inactive”; under `Cc1ccc([S+](=O)([O-])N2CCC3(CC2)CC(=O)N(c2ccccc2)c2ccccc2O3)cc1`, 25.1 µM (active).
Turning to `CC(=O)N1CCN(C(=O)C2(Cn3cccn3)CC2)CC(O)C1` (stereo unspecified), the Potency entry is “inactive”.
Turning to `C#CCNC(=O)C[C@@H]1O[C@H](CNC(C)=O)[C@@H](O)[C@H]1O`, the Potency result is “inactive”.
Regarding `COc1ccc(CC(=O)N2CCC(Cc3nc(C(C)C)no3)CC2)cc1Cl`, the Potency result is “inactive”.
